From PubChem BioAssay

Test: JC-1 mitochondrial signal, unstimulated adipocytes – cell-based, JC-1 fluorescence, 3T3-L1 adipocytes, 24 h, 100 nL compound, profiling panel (AID 1168); also: test concentration not given here
Conditions: JC-1 mitochondrial fluorescence, higher = more signal, called active from +8 up or from −8 down

z-score, inactive:
COCCCNC(=O)[C@@]1(Sc2ccc(C)cc2)CC(=O)N(Cc2ccccc2)[C@@H]1c1ccc(CO)cc1I -0.253
COC(=O)[C@H](C)NC(=O)CCC1CC(OC(=O)NCCc2ccc(F)cc2)CC2(CCCC(COC(=O)NCC(c3ccccc3)c3ccccc3)O2)O1 (stereo not given in full) 1.18
COc1ccccc1CN1C(=O)c2ccccc2[C@@H](C(=O)NCC(F)(F)F)[C@@H]1c1ccc(CO)cc1 0.913
Cc1cc2c(c(=O)o1)[C@H](O)[C@H]1O[C@H]1C2=O -0.883
CCN(CC)c1ccc(N2CC=CC34O[C@@H]5/C=C\CCC(C)OC(=O)C5[C@H]3C(=O)N(CCCO)[C@@H]4C2=O)cc1 (stereo not given in full) 0.0214
O=C1O[C@@H](c2ccccc2)[C@@H](c2ccccc2)N2[C@@H](c3ccccc3OCCO)[C@]3(C(=O)Nc4ccc(C#CCCO)cc43)[C@@H](C(=O)O)[C@H]12 -0.881
COc1ccc([Si](C)(C)[C@@H]2[C@@H](CC(=O)N3CCC[C@H]3CO)O[C@]3(C(=O)N(Cc4cccc(N5CCC5=O)c4)c4ccccc43)[C@H]2C)cc1 0.999
CC(C)(C)N1CC=CC23O[C@@H]4C=CCCOC(=O)C4[C@H]2C(=O)N(CCCCCO)[C@@H]3C1=O (stereo not given in full) 0.18
COc1cccc([C@@H]2Oc3ccc(Br)cc3C(=O)[C@H]2O)c1 -0.584
CO[C@H]1COC(=O)[C@@H]2CCCN2C(=O)CC=C[C@@H](C)[C@H](OC)COC(=O)CC=C[C@@H]1C 0.252
